In the antibiotic and cytotoxicity screens of Wong et al. (2023):
Among all 39,000 compounds or so, about 3,300 (8.5%) were called active. What follows is part of a selection rich in actives, with near analogues and random picks from the rest.

What follows are compounds tested on HepG2 (assay: cytotoxicity call (relative viability < 0.9)). Conditions: 10 µM.
In the case of `CCO[C@H]1OC(C(=O)N2CCN(Cc3ccc4c(c3)OCO4)CC2)=C[C@@H](C)[C@@H]1CCCOC(=O)NCCCCCC(=O)NO`, the cytotoxicity call is reported as “inactive”.
In the case of `Cc1cn(Cc2ccccc2)c(=O)[nH]c1=O`, the cytotoxicity call is reported as “inactive”.
`C[C@@H]1CN([C@@H](C)CO)C(=O)c2cc(NS(=O)(=O)c3ccccc3)ccc2O[C@H]1CN(C)Cc1ccc(-c2ccccc2)cc1` was tested, and the cytotoxicity call was “active”.
With `COc1ccc(NC(=O)Nc2cccc3c2O[C@H](CN(C)Cc2ccc(Oc4ccccc4)cc2)[C@@H](C)CN([C@@H](C)CO)C3=O)cc1` the cytotoxicity call was “inactive”.
With `COc1ccc(S(=O)(=O)Nc2ccc3c(c2)C(=O)N([C@H](C)CO)C[C@@H](C)[C@H](CN(C)C(=O)C2CCCCC2)OCCCC[C@H](C)O3)cc1` the cytotoxicity call was “inactive”.
`COc1ccc(S(=O)(=O)Nc2ccc3c(c2)C(=O)N([C@H](C)CO)C[C@@H](C)[C@H](CN(C)Cc2ccc(-c4ccccc4)cc2)O3)cc1` was tested, and the cytotoxicity call was “inactive”.
In the case of `Cc1ccc(-c2cc(C(F)(F)F)nn2-c2ccc(S(N)(=O)=O)cc2)cc1`, the cytotoxicity call is reported as “active”.
`O=C(C[C@H]1C[C@H]2c3cc(NC(=O)Nc4ccc(C(F)(F)F)cc4)ccc3O[C@H]2[C@H](CO)O1)NCc1cc(F)ccc1F` was tested, and the cytotoxicity call was “inactive”.
`C[C@H]1CN([C@@H](C)CO)C(=O)Cc2cc(NC(=O)Nc3ccc(Cl)c(Cl)c3)ccc2O[C@H]1CN(C)S(=O)(=O)c1ccc(Oc2ccccc2)cc1` was tested, and the cytotoxicity call was “inactive”.
For `C[C@H]1CN([C@@H](C)CO)C(=O)c2cccc(NC(=O)c3cnccn3)c2O[C@H]1CN(C)S(=O)(=O)c1ccc(Cl)cc1`, the cytotoxicity call was “inactive”.
With `C[C@H](CO)N1C[C@H](C)[C@@H](CN(C)Cc2ccc(C(F)(F)F)cc2)OCCCC[C@H](C)Oc2ccc(NC(=O)CCCN(C)C)cc2C1=O` the cytotoxicity call was “inactive”.
`C[C@H](CO)N1C[C@H](C)[C@@H](CN(C)C(=O)Nc2cccc(Cl)c2Cl)OCc2ccccc2-c2ccccc2C1=O` was tested, and the cytotoxicity call was “inactive”.
`C[C@@H]1CN([C@H](C)CO)C(=O)c2cc(NC(=O)Nc3ccc4c(c3)OCO4)ccc2O[C@H]1CN(C)Cc1ccc(C(F)(F)F)cc1` was tested, and the cytotoxicity call was “inactive”.
With `CC(C)(C)c1ccc(NC(=O)N[C@H]2CCCc3ccccc32)cc1` the cytotoxicity call was “active”.
In the case of `C[C@@H]1CCCCO[C@@H](CN(C)C(=O)Nc2ccc(C(F)(F)F)cc2)[C@H](C)CN([C@@H](C)CO)C(=O)c2cc(NC(=O)Nc3ccc(F)cc3)ccc2O1`, the cytotoxicity call is reported as “inactive”.
`COc1ccc(CN(C)C[C@@H]2OCCCC[C@H](C)Oc3ccc(NS(=O)(=O)c4cccs4)cc3C(=O)N([C@H](C)CO)C[C@@H]2C)cc1` was tested, and the cytotoxicity call was “inactive”.
For `C[C@@H]1CCCCO[C@@H](CN(C)Cc2ccc(Cl)c(Cl)c2)[C@@H](C)CN([C@H](C)CO)C(=O)c2cc(NC(=O)NC3CCCCC3)ccc2O1`, the cytotoxicity call was “inactive”.
In the case of `Cc1ccc(S(=O)(=O)Nc2ccc3c(c2)C(=O)N([C@H](C)CO)C[C@H](C)[C@@H](CN(C)S(=O)(=O)c2ccc(C)cc2)OCCCC[C@H](C)O3)cc1`, the cytotoxicity call is reported as “inactive”.
For `C[C@H]1CCCCO[C@H](CN(C)Cc2ccccc2)[C@@H](C)CN([C@@H](C)CO)C(=O)c2cc(NC(=O)NC3CCCCC3)ccc2O1`, the cytotoxicity call was “active”.
In the case of `C[C@H](CO)N1C[C@H](C)[C@H](CN(C)C(=O)[C@H](C)c2ccccc2)OCc2ccccc2-c2c(n(C)c3ccccc23)C1=O`, the cytotoxicity call is reported as “active”.
`C/C=C(\C(C)=N\O)c1ccccc1` was tested, and the cytotoxicity call was “inactive”.
For `O=S(=O)(O)c1cc(O)ccc1O`, the cytotoxicity call was “active”.
For `C[C@H]1CN([C@@H](C)CO)C(=O)c2cc(C#CCc3ccccc3)cnc2O[C@@H]1CN(C)CC1CCOCC1`, the cytotoxicity call was “inactive”.
For `Cc1csc2sc(C(=O)Oc3ccc(Cl)cc3)c(C)c12`, the cytotoxicity call was “inactive”.
`O=C1OCCC/C=C\[C@H]2O[C@@]34C=CCN(c5ccc6ccccc6c5)C(=O)[C@H]3N(CCCCCO)C(=O)[C@@H]4[C@@H]12` was tested, and the cytotoxicity call was “inactive”.
In the case of `O=C(NCCCN1CCOCC1)c1cccnc1`, the cytotoxicity call is reported as “inactive”.
`CCCNC(=O)N(C)C[C@H]1Oc2cc(C#Cc3ccccn3)ccc2S(=O)(=O)N([C@H](C)CO)C[C@@H]1C` was tested, and the cytotoxicity call was “inactive”.
`C[C@@H]1CN([C@@H](C)CO)C(=O)c2cc(NC(=O)CCN3CCOCC3)ccc2O[C@H]1CN(C)S(C)(=O)=O` was tested, and the cytotoxicity call was “inactive”.
`C[C@H](CO)N1C[C@H](C)[C@@H](CN(C)Cc2ccc(Oc3ccccc3)cc2)Oc2ccc(NC(=O)Nc3ccc(C(F)(F)F)cc3)cc2C1=O` was tested, and the cytotoxicity call was “inactive”.
`C[C@H](CO)N1C[C@H](C)[C@H](CN(C)S(=O)(=O)c2ccc(F)cc2)Oc2ncc(C#Cc3cccc(F)c3)cc2C1=O` was tested, and the cytotoxicity call was “active”.
With `C[C@@H]1CN([C@@H](C)CO)S(=O)(=O)c2ccc(C#CC3CCCC3)cc2O[C@H]1CN(C)Cc1cncnc1` the cytotoxicity call was “inactive”.
In the case of `C[C@H](CO)N1C[C@H](C)[C@@H](CN(C)C(=O)Nc2cccc(F)c2)OCc2ccccc2-c2ccccc2C1=O`, the cytotoxicity call is reported as “inactive”.
For `C[C@@H]1CCCCO[C@H](CN(C)Cc2ccccc2)[C@@H](C)CN([C@@H](C)CO)C(=O)c2cc(NS(=O)(=O)c3cccs3)ccc2O1`, the cytotoxicity call was “inactive”.
With `O=c1ccc2cc3ccoc3cc2o1` the cytotoxicity call was “inactive”.
For `COc1ccc(NC(=O)Nc2ccc3c(c2)C(=O)N([C@H](C)CO)C[C@@H](C)[C@@H](CN(C)Cc2ccc(Oc4ccccc4)cc2)O3)cc1`, the cytotoxicity call was “inactive”.
For `O=C(C[C@@H]1C[C@H]2c3cc(NC(=O)Nc4ccccc4F)ccc3O[C@H]2[C@H](CO)O1)NCc1ccc(Oc2ccccc2)cc1`, the cytotoxicity call was “inactive”.
For `COc1cc2nc(N3CCCN(Cc4ccccc4)CC3)nc(NC3CCN(Cc4ccccc4)CC3)c2cc1OC`, the cytotoxicity call was “active”.
For `COc1ccc(S(=O)(=O)Nc2ccc3c(c2)C(=O)N([C@@H](C)CO)C[C@H](C)[C@@H](CN(C)S(=O)(=O)c2ccccc2)O3)cc1`, the cytotoxicity call was “inactive”.
In the case of `COc1ccccc1-c1ccc2c(c1)O[C@H](CN(C)CC1CCOCC1)[C@H](C)CN([C@@H](C)CO)S2(=O)=O`, the cytotoxicity call is reported as “inactive”.
For `C/C=C/c1cnc2c(c1)C(=O)N([C@H](C)CO)C[C@@H](C)[C@@H](CN(C)S(=O)(=O)c1ccc(OC)cc1)O2`, the cytotoxicity call was “inactive”.
With `CO[C@H]1C[C@@H](C[C@@H](C)[C@H]2CC(=O)[C@@H](C)/C=C(\C)[C@@H](O)[C@@H](OC)C(=O)[C@@H](C)C[C@@H](C)/C=C/C=C/C=C(\C)[C@H](OC)C[C@H]3CC[C@@H](C)[C@@](O)(O3)C(=O)C(=O)N3CCCC[C@@H]3C(=O)O2)CC[C@@H]1OC(=O)C(C)(CO)CO` the cytotoxicity call was “inactive”.
`CO[C@H](CN(C)C(=O)C1CCOCC1)[C@@H](C)CN(C(=O)Nc1ccc(C(F)(F)F)cc1)[C@@H](C)CO` was tested, and the cytotoxicity call was “inactive”.
With `Cc1noc(C)c1S(=O)(=O)Nc1cccc2c1O[C@@H](CN(C)C(=O)Nc1ccccc1)[C@@H](C)CN([C@@H](C)CO)C2=O` the cytotoxicity call was “inactive”.
With `O=C(CCCCCNC(=O)OC[C@]12N=C3SCc4ccccc4CN3[C@H](c3ccccc3O1)[C@H]2COC(=O)c1ccccc1)NO` the cytotoxicity call was “inactive”.
For `C[C@@H]1CN([C@H](C)CO)C(=O)Cc2cc(NC(=O)c3ccncc3)ccc2O[C@H]1CN(C)Cc1ccc(C(=O)O)cc1`, the cytotoxicity call was “inactive”.
`C[C@@H]1CN([C@@H](C)CO)C(=O)c2cc(NC(=O)c3ccccc3)ccc2O[C@@H](C)CCCCO[C@H]1CN(C)C(=O)Cc1ccccc1` was tested, and the cytotoxicity call was “inactive”.
In the case of `C[C@@H]1CN([C@H](C)CO)C(=O)c2cc(NS(=O)(=O)c3cccs3)ccc2O[C@@H](C)CCCCO[C@@H]1CN(C)C(=O)CCC(F)(F)F`, the cytotoxicity call is reported as “inactive”.
With `COc1cccc(-c2ccc3c(c2)O[C@@H](CN(C)C(=O)C2CCC2)[C@@H](C)CN([C@H](C)CO)S3(=O)=O)c1` the cytotoxicity call was “inactive”.
In the case of `COc1ccc(NC(=O)Nc2cccc3c2O[C@H](CN(C)C(=O)Nc2ccc(C(F)(F)F)cc2)[C@H](C)CN([C@H](C)CO)C3=O)cc1`, the cytotoxicity call is reported as “inactive”.
With `COCCCN(C[C@]1(O)CC[C@H]2C3=CC=C4C[C@@H](O)CC[C@]4(C)[C@@H]3CC[C@@]21C)C(=O)O[C@H]1C[C@@H](C)CC[C@@H]1C(C)C` the cytotoxicity call was “inactive”.
In the case of `O=C(N[C@@H](c1ccccc1)c1ccc2ccccc2n1)C1CCN(CCOc2ccc(Cl)cc2Cl)CC1`, the cytotoxicity call is reported as “inactive”.
In the case of `O=C(O)[C@@H](O)Cc1ccc(O)c(O)c1`, the cytotoxicity call is reported as “inactive”.
In the case of `O=C(C[C@@H]1CC[C@H]2[C@@H](COC[C@H](O)CN2S(=O)(=O)c2ccccc2)O1)NCc1ccc(-c2ccccc2)cc1`, the cytotoxicity call is reported as “inactive”.
For `COc1ccc(S(=O)(=O)Nc2ccc3c(c2)CC(=O)N([C@H](C)CO)C[C@H](C)[C@H](CN(C)Cc2ccc(Oc4ccccc4)cc2)O3)cc1`, the cytotoxicity call was “active”.
For `COc1ccc(NC(=O)N(C)C[C@H]2Oc3c(NS(=O)(=O)c4c(C)noc4C)cccc3C(=O)N([C@@H](C)CO)C[C@H]2C)cc1`, the cytotoxicity call was “inactive”.
`Cc1ccc(NC(=O)c2ccc(CN3CCN(C)CC3)cc2)cc1Nc1nccc(-c2cccnc2)n1` was tested, and the cytotoxicity call was “inactive”.
For `C[C@@H]1CN([C@@H](C)CO)C(=O)c2cccc(NC(=O)Nc3ccccc3)c2O[C@@H]1CN(C)Cc1ccc(Oc2ccccc2)cc1`, the cytotoxicity call was “active”.
For `C[C@@H]1CN([C@H](C)CO)S(=O)(=O)c2ccc(C#Cc3ccc(F)cc3)cc2O[C@H]1CN(C)S(C)(=O)=O`, the cytotoxicity call was “inactive”.
In the case of `O=C1COC[C@@H](c2ccccc2)N1`, the cytotoxicity call is reported as “inactive”.
`Cc1nc(-c2ccc(OCC(C)C)c(C#N)c2)sc1C(=O)O` was tested, and the cytotoxicity call was “active”.
`CC(C)NC(=O)N(C)C[C@H]1OCc2cn(nn2)CCCC(=O)N([C@H](C)CO)C[C@@H]1C` was tested, and the cytotoxicity call was “inactive”.
For `CC1=CC[C@H](C(C)(C)O)CC1`, the cytotoxicity call was “inactive”.
In the case of `Cc1noc(C)c1S(=O)(=O)Nc1ccc2c(c1)C(=O)N([C@@H](C)CO)C[C@H](C)[C@H](CN(C)Cc1ccc(C(F)(F)F)cc1)OCCCC[C@@H](C)O2`, the cytotoxicity call is reported as “active”.
`Cc1noc(C)c1NC(=O)N(C)C[C@H]1Oc2ccc(NC(=O)Cn3cnnn3)cc2C(=O)N([C@H](C)CO)C[C@@H]1C` was tested, and the cytotoxicity call was “inactive”.
`C[C@@H]1CCCCO[C@@H](CN(C)Cc2ccc(C(F)(F)F)cc2)[C@@H](C)CN([C@@H](C)CO)C(=O)c2cc(NC(=O)Nc3ccc(C(F)(F)F)cc3)ccc2O1` was tested, and the cytotoxicity call was “inactive”.
`C[C@@H]1CN([C@H](C)CO)C(=O)c2cc(NS(=O)(=O)c3ccc(F)cc3)ccc2O[C@@H](C)CCCCO[C@@H]1CN(C)C(=O)Cc1ccccc1` was tested, and the cytotoxicity call was “inactive”.
